Compound activity (PubChem BioAssay)
Shiga inhibitor = A qHTS for Small Molecule Inhibitors of Shiga Toxin. Vero cells, Shiga toxin protein synthesis inhibition reporter. inhibition, % at 38.7 µM. hit rate 9.2% among 290,000. AID 2315, 2010; in the data active means inhibition mostly above about 28%, no sharp cut-off; inactive means mostly below about 43%
Pf growth 96h = Primary qHTS for delayed death inhibitors of the malarial parasite plastid, 96 hour incubation. P. falciparum luciferase reporter growth, 96 h. Potency, µM (top dose mostly 28.7 µM), actives largely listed as inhibitors. hit rate 6.9% among 320,000. AID 504834, 2011
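P. falciparum expressing integrated firefly luciferase, in erythrocytes at 2% hematocrit, 0.05% parasitemia, incubated with compounds 96 h at 37 C, 5% CO2. Growth inhibition read as loss of luminescence; two-generation exposure targets delayed-death apicoplast inhibitors.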
Pf growth 48h = Primary qHTS for delayed death inhibitors of the malarial parasite plastid, 48 hour incubation; P. falciparum luciferase growth in erythrocytes, 48 h; Potency, µM (top dose mostly 28.7 µM), actives largely listed as inhibitors; hit rate 5.9% among 310,000
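Here the parasites carry a stable luciferase gene and grow inside erythrocytes in Albumax-based RPMI medium with compound for one erythrocytic cycle. Activity is scored as loss of luminescent signal.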
CHX counter = Cycloheximide Counterscreen for Small Molecule Inhibitors of Shiga Toxin; cell reporter, cycloheximide protein synthesis inhibition counterscreen; hit rate 12% among 300,000; max response, %; in the data active means max response mostly above about 13%, no sharp cut-off; inactive means mostly below about 14%; further: read at 38.3 µM for the half of the compounds with a filed dose
Each line names hits and unclear results; the compound was inactive in the other large screens. This is a sample that favours compounds with a hit; in the whole collection about 21% have one here. Unless noted, the call rests on the fitted dose curve; in most records, active means well fitted inhibition curve with a large enough effect; inconclusive means small, poorly fitted or top-dose-only effect, or another doubt; inactive means no such curve, though single readings can be large or run the other way.

COCCCn1c(=O)c2ccccc2n(Cc2cc(C(=O)OC)ccc2OC)c1=O	Pf growth 48h 7.4µM
Cc1ccc(C(=O)OCC(=O)NCCC2=CCCCC2)s1	none
Nc1nc2c(s1)CC(c1ccccc1)CC2 (configuration not stated)	Pf growth 96h 5.2µM
COc1ccc(-c2cn(Cc3ccc(C(=O)c4ccccc4)cc3)nn2)cc1	Shiga inhibitor 62.0, CHX counter 43.0
Cc1cc(C)n2nc(SC(C)C(=O)N3CCC4(CC3)OCCO4)nc2n1 (configuration not stated)	Pf growth 48h 2.62µM
Cc1cc(C)nc(NC(N)=NC(C)c2ccccc2)n1 (configuration not stated)	Pf growth 96h inconclusive, Pf growth 48h 14.7µM
COc1cccc(C(=O)CC(C(=O)O)c2ccc(F)cc2)c1 (configuration not stated)	none
O=C(c1ccc(-c2ccc(Cl)cc2Cl)o1)N1CCOCC1	Shiga inhibitor 80, CHX counter 42
COc1ccc(OC)c(N/C(C)=C/C(=O)c2ccc(Br)cc2)c1	Pf growth 96h inconclusive
CN1CCN(CCNC(=O)Nc2ccc(Cl)cc2)CC1	Pf growth 96h inconclusive
O=C(COc1ccccc1[N+](=O)[O-])N1CCCc2ccccc21	Pf growth 48h inconclusive, CHX counter 16.8
Cc1cc(C(=O)Nc2ccc(Cl)cc2)n(-c2ccccc2)n1	Pf growth 96h inconclusive, CHX counter 19.2
O=C(/C=C/c1cccnc1)c1cc(F)ccc1O	Pf growth 96h inconclusive
CCOC(=O)c1c(CN2CCOCC2)n(C)c2cc(Br)c(O)c(CN(C)C)c12	Pf growth 96h inconclusive, Pf growth 48h 10µM
Cn1c(N)c(C(=O)COC(=O)/C=C/c2cccc(Br)c2)c(=O)n(C)c1=O	Pf growth 48h 13µM (no result: Shiga inhibitor, CHX counter)
CC1(c2ccc(OC(F)F)cc2)NC(=O)N(CC(=O)N2c3ccccc3NC(=O)C2(C)C)C1=O (configuration not stated)	Pf growth 48h inconclusive (no result: Shiga inhibitor, CHX counter)
O=C(NCc1ccccn1)c1nc(-c2ccc(C(F)(F)F)cc2)no1	Pf growth 96h inconclusive
CCn1cc(C(=O)N2CCc3ccccc3C2)c(=O)c2cc(S(=O)(=O)N3CCCCC3)ccc21	Pf growth 48h inconclusive
COc1ccc(CSCC(=O)Nc2ccccc2SC)cc1	none
CCC(CC)C(=O)Nc1ccccc1-n1cccc1	none
O=C(CNC(=O)OCc1ccccc1)Nc1ccc(F)cc1	none (no result: Shiga inhibitor, CHX counter)
CCOC(=O)c1ccc2c(c1)nc(SCC(=O)N1CCCCC1)n2CC	Pf growth 96h 12µM
NC(=O)c1nn(-c2ccccc2)nc1NC(=O)Cn1nnc(-c2ccccc2)n1	none
O=C(Nc1ccccc1)Nc1cccc(C(F)(F)F)c1	Shiga inhibitor 80.2, Pf growth 48h inconclusive, CHX counter 29.8
CC1=C(C(=O)OCC2CCCO2)C(c2ccc(F)cc2)NC(=O)N1 (configuration not stated)	none
COc1ccc(CCNC(=O)c2ccc(OCc3c(C)noc3C)cc2)cc1OC	Pf growth 96h inconclusive, Pf growth 48h 9.3µM (no result: Shiga inhibitor, CHX counter)
O=C(c1ccc(-c2cc(Cl)ccc2Cl)o1)N1CCOCC1	Pf growth 96h inconclusive, CHX counter 16
CC(=O)Nc1ccc(NC(=O)CS(=O)(=O)c2cn(CC(=O)N3CCCC3)c3ccccc23)cc1	none
O=C(/C=C/c1ccc(F)cc1)NCCc1ccc2c(c1)OCCO2	none
NS(=O)(=O)c1ccc(NC(=O)CSc2ncn[nH]2)cc1	none
O=C(/C=C/c1ccccc1)NCCN1CCOCC1	none
Cc1cccc(C)c1N1CCN(c2ccc3nnc(C(F)(F)F)n3n2)CC1	Pf growth 48h 9.3µM (no result: Pf growth 96h)
COCCn1c(SC(C)C(=O)NCC2CCCO2)nc2scc(-c3ccc(F)cc3)c2c1=O (configuration not stated)	Pf growth 96h inconclusive, Pf growth 48h 13µM (no result: Shiga inhibitor, CHX counter)
CC[n+]1ccc(/C=C2\Sc3ccccc3N2CCCS(=O)(=O)[O-])c2ccccc21	none
O=C(/C=C/Sc1ccc(C(F)(F)F)cn1)c1ccccc1	Pf growth 48h inconclusive, CHX counter 22
Cc1ccc(CC(=O)N2CCC(c3nc4c(nnn4Cc4ccccc4)c(=O)[nH]3)CC2)cc1	Pf growth 96h inconclusive
COc1ccc(Cl)cc1NC(=O)C/C(C)=N/NC(=O)Cc1ccccc1	Shiga inhibitor 44
Cc1ccnc(NC(=O)CCC(=O)c2cc(C)sc2C)c1	none (no result: Shiga inhibitor, CHX counter)
O=C(NCC(=O)N(c1ccc(F)cc1)C(C(=O)NC1CCCC1)c1cccnc1)c1ccco1 (configuration not stated)	Pf growth 96h inconclusive
C=CCN=C1NN=C(c2ccc3c(c2)OCCO3)CS1	Shiga inhibitor 41.5, CHX counter 21.2
Cc1cc(N2CCN(c3ccc([N+](=O)[O-])c4cccnc34)CC2)c2ccccc2n1	Pf growth 96h 7.4µM
O=C(CCCOc1ccc(Cl)cc1Cl)NCCc1ccccn1	Shiga inhibitor 39, CHX counter 31
COc1ccc(S(=O)(=O)N2CCC(C(=O)NCc3ccncc3)CC2)cc1Cl	Pf growth 96h 1.9µM
Cc1cc(NC(=O)NC(=O)c2ccc(F)cc2F)n[nH]1	Shiga inhibitor 43, Pf growth 96h inconclusive, CHX counter 19
CCOC(=O)C(=CNc1cccnc1Oc1ccc(C)c2c1CCC2)C(=O)OCC	Pf growth 96h 8.3µM, Pf growth 48h 12µM
CN1CCN(c2ccc(-c3ccc4ccccc4n3)cc2)CC1	none
CCC(C)[C@H](NC(=O)NCc1ccc(S(N)(=O)=O)cc1)C(=O)O (some centres not stated)	none
COc1ccc(C(C(=O)NC(C)(C)C)N(C(=O)CNC(=O)c2cccs2)c2ccc(C(C)C)cc2)cc1OC (configuration not stated)	Pf growth 96h 8.28µM, Pf growth 48h 11.7µM
